Test in all cases: DAPPL (digital affinity profiling via proximity ligation, sequencing); 10 mM Tris-HCl pH 7.5, 50 mM NaCl, 1 mM DTT, 4% glycerol, room temperature, 30 min; GST-TFs on glutathione beads, 16-mer random dsDNA library, 0.1% formaldehyde crosslink after washing; high values mean tight binding
One assay has as its target HSF1 (Homo sapiens, UniProt Q00613 1-529). The settings on record: protein: recombinant; tags: N-terminal GST; chain copies: 3; dsDNA, one strand shown. The essentials: (§1)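 Human transcription factors carrying a GST fusion were produced in yeast, bound to glutathione beads, tagged with DNA barcodes and pooled together with a tag-only sample. Each pool was held with 200 nmole of a random double-stranded 16-mer DNA library in Tris/NaCl/DTT/glycerol buffer for 30 min at room temperature, then washed, crosslinked in 0.1% formaldehyde, proximity-ligated with BsaI/T4 ligase (1 h, 37 °C), PCR-amplified and sequenced on an Illumina NextSeq500. Binding signal is the read frequency of each hexamer for a given factor divided by its frequency in the tag-only sample.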

For another assay, the target named is T1, ELF3 (Homo sapiens, UniProt P78545 1-371).
T1 sequence: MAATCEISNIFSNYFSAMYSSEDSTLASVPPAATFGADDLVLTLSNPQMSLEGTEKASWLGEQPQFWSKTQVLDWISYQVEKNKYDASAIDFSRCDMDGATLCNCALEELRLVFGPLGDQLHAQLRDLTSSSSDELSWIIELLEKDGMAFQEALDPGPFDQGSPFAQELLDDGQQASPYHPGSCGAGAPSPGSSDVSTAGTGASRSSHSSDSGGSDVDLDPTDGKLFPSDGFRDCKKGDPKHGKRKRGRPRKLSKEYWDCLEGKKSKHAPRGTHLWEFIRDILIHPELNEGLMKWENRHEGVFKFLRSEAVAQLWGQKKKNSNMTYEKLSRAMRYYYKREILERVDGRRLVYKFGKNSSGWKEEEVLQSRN
The settings on record: protein: recombinant; tags: N-terminal GST; dsDNA, one strand shown. Put shortly: as §1

The next assay addresses CRX (Homo sapiens, UniProt O43186 1-299). Conditions: protein: recombinant; tags: N-terminal GST; dsDNA, one strand shown. Put shortly:
as §1

The target of the next assay is T2, ETV2 (Homo sapiens, UniProt O00321 1-342).
T2 sequence: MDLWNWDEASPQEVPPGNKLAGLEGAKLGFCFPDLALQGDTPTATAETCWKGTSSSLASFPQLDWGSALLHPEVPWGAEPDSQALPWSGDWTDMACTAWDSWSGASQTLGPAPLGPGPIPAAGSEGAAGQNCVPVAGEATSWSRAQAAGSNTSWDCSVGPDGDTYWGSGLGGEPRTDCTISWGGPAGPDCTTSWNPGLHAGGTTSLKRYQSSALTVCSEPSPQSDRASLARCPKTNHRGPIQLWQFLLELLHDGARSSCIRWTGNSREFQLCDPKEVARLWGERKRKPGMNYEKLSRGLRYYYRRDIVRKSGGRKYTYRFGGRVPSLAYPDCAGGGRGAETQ
The settings on record: protein: recombinant; tags: N-terminal GST; dsDNA, one strand shown. The essentials: as §1

Another assay deals with T3, ELK1 (Homo sapiens, UniProt P19419 1-428).
T3 sequence: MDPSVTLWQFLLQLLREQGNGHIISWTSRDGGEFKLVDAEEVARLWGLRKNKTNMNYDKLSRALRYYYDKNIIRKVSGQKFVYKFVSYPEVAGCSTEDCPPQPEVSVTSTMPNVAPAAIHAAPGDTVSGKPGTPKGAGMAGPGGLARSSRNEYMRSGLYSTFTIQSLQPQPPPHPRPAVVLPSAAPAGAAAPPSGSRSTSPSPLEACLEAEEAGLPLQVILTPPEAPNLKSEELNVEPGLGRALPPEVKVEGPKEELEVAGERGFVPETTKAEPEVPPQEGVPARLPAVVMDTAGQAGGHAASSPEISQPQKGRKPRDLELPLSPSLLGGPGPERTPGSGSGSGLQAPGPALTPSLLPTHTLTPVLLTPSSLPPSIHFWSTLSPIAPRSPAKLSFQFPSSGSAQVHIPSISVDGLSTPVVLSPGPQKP
Conditions: protein: recombinant; tags: N-terminal GST; dsDNA, one strand shown. The essentials: as §1

The next assay concerns the target T4, GABPA (Homo sapiens, UniProt Q06546 1-454).
T4 sequence: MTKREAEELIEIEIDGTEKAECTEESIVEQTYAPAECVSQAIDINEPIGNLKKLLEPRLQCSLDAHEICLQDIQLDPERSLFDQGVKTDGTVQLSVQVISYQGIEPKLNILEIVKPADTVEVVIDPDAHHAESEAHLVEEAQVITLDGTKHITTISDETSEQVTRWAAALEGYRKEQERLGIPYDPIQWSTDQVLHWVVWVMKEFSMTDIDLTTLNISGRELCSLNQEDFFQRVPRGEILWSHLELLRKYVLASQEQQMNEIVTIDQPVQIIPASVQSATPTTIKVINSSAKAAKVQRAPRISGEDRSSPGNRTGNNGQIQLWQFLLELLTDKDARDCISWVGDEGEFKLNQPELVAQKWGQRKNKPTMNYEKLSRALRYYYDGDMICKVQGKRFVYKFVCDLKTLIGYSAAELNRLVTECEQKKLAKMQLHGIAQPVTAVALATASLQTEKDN
Conditions: protein: recombinant; tags: N-terminal GST; dsDNA, one strand shown. Put shortly: as §1

Another assay has as its target T5, ETV3L (Homo sapiens, UniProt Q6ZN32 1-361).
T5 sequence: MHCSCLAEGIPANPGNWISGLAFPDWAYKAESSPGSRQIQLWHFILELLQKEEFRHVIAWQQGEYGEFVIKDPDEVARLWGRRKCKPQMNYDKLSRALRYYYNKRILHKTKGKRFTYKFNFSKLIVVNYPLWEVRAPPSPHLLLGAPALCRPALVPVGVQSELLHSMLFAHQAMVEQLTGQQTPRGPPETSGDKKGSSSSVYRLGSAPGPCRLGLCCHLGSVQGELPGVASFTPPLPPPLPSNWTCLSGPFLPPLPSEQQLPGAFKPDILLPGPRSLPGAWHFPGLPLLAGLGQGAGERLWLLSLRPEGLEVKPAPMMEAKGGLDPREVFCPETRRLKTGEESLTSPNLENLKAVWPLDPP
Conditions: protein: recombinant; tags: N-terminal GST; dsDNA, one strand shown. The essentials:
as §1

Chain of CRX (O43186 whole entry): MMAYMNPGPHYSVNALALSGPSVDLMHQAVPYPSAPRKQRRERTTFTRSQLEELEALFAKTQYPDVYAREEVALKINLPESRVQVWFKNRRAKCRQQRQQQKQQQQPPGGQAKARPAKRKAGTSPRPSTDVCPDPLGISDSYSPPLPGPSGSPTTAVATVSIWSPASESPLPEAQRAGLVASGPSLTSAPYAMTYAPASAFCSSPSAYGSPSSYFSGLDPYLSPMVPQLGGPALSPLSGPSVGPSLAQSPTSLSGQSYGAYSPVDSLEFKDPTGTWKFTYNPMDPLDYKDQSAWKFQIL
Chain of HSF1 (Q00613 whole entry, the tested form may be a part): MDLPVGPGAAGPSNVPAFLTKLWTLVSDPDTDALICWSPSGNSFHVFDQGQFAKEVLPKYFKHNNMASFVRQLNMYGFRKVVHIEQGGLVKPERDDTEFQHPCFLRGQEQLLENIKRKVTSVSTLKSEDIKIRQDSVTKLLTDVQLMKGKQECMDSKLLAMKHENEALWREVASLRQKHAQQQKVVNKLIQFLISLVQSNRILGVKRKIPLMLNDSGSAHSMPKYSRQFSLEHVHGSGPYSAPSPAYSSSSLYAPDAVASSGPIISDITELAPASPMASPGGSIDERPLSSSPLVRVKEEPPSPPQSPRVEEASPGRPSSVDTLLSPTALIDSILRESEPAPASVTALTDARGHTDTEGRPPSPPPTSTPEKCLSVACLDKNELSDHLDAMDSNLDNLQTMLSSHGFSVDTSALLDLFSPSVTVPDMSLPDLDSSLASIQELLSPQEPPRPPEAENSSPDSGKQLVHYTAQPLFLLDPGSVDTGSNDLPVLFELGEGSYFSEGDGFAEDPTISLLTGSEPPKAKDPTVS

As for TACGAG, the binding signal with HSF1 was 1.26 fold enrichment (6-mer frequency, TF over GST control); with ELF3, 1.02 fold enrichment (6-mer frequency, TF over GST control); in the assay with CRX, 1.05 fold enrichment (6-mer frequency, TF over GST control).

For GACTAA, the binding signal in the assay with HSF1 is 1.13 fold enrichment (6-mer frequency, TF over GST control); with CRX it was 1.44 fold enrichment (6-mer frequency, TF over GST control).

Consider GCATTA, for which the binding signal with HSF1 was 1.16 fold enrichment (6-mer frequency, TF over GST control); with CRX, 1.64 fold enrichment (6-mer frequency, TF over GST control).

In the case of AGAATC, the binding signal in the assay with HSF1 was 1.74 fold enrichment (6-mer frequency, TF over GST control); with CRX, 1.21 fold enrichment (6-mer frequency, TF over GST control).

In the case of TTAGAG, the binding signal with HSF1 was 1.25 fold enrichment (6-mer frequency, TF over GST control); with ETV2, 1.01 fold enrichment (6-mer frequency, TF over GST control); with CRX, 1.77 fold enrichment (6-mer frequency, TF over GST control).

As for ACCAGA, the binding signal with HSF1 was 1.55 fold enrichment (6-mer frequency, TF over GST control); with ETV2, 1.01 fold enrichment (6-mer frequency, TF over GST control); with CRX it was 1.06 fold enrichment (6-mer frequency, TF over GST control).

Turning to TCGAGT, the binding signal with ELK1 is 1.01 fold enrichment (6-mer frequency, TF over GST control); with GABPA, 1 fold enrichment (6-mer frequency, TF over GST control); in the assay with HSF1 it was 1.41 fold enrichment (6-mer frequency, TF over GST control); with ETV3L, 1.06 fold enrichment (6-mer frequency, TF over GST control).

The values above are taken from PMC7862700, “An all-to-all approach to the identification of sequence-specific readers for epigenetic DNA modifications on cytosine”.
